Rows were chosen to be rich in hits. Some 10% of all compounds tested hit in one or more screens of this group.
GPT2 inh = GPT2 alanine aminotransferase inhibition; Q8TD30; Recombinant GPT2, coupled pyruvate oxidase/HRP Amplex Red fluorescence; Potency, µM (series often up to 57.7 µM), inactives show top-dose activity change, negative = inhibition, actives largely listed as inhibitors; 100,000 tested, 0.25% active; note: nearly all actives have a fitted effect of over 60% in size
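Inhibition is scored from Amplex Red fluorescence generated when pyruvate oxidase and HRP act on pyruvate released by GPT2. Reactions contain 10ng/uL enzyme, 250uM a-KG and 2mM L-alanine and run 30 min at room temperature.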
FLuc inh = Photinus pyralis luciferase inhibition; 76,000 tested, 2.5% active; AID 1347043; Potency, µM (series often up to 115 µM), actives largely listed as inhibitors; purified P. pyralis luciferase, luminescence, biochemical; P08659; note: nearly all actives have a fitted effect of over 65% in size
Target sequence (P08659 whole entry, looked up): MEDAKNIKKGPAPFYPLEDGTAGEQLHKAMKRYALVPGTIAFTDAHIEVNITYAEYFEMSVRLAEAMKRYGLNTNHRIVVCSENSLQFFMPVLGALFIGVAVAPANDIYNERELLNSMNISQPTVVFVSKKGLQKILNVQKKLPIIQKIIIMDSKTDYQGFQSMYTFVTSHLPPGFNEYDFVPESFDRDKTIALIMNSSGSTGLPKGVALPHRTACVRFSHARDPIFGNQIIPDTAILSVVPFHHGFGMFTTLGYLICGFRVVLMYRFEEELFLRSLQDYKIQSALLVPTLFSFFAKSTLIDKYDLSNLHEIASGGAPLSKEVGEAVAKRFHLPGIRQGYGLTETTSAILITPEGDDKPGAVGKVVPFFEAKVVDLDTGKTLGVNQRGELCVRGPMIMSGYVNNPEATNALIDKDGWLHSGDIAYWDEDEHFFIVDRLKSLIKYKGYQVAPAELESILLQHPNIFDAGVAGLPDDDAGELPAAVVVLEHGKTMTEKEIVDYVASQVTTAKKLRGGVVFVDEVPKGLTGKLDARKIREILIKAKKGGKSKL
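Purified 10nM P. pyralis luciferase with 10uM D-luciferin and 10uM ATP in 50mM Tris acetate pH 7.5, 10mM Mg acetate, 0.01% Tween-20, 0.05% BSA. qHTS titration; luminescence read by CCD imager.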
HEK293 tox = HEK 293 cell cytotoxicity | HEK 293 viability, ATP luminescence (CellTiter-Glo), 48-72 h | AID 1345083 | Potency, µM (series often up to 115 µM), without a hit: top-dose activity change, negative = cytotoxicity, usual class: inhibitors | 94,000 tested, 6.6% active; note: nearly all actives have a fitted effect of over 60% in size
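HEK 293 cells at 250 cells/well were exposed to compounds by pintool transfer for 48 or 72 hr at 37 degree Celsius, 5% CO2. Viability was read as ATP-coupled luminescence with CellTiter-Glo after 10 min at room temperature.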
NIH3T3 tox = kills NIH 3T3 cells; 94,000 tested, 4.3% active; NIH 3T3 viability, CellTiter-Glo ATP luminescence, 48-72 h; Potency, µM (series often up to 96.7 µM), for the others: top-dose activity change, negative = cytotoxicity, hits mostly inhibitors; note: nearly all actives have a fitted effect of over 55% in size
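Cells were seeded at 400 per well, treated with pin-transferred compound, and kept 48 or 72 hr at 37 °C before CellTiter-Glo addition and luminescence imaging of cellular ATP.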
NPR1 antag = blocks ANP-stimulated signaling of human Npr1 receptor; HEK293 hNpr1 GloSensor cGMP, ANP-stimulated luminescence; 76,000 tested, 1.6% active; Potency, µM (doses to about 46.3 µM), inactives show at the highest dose activity change, negative = inhibition, most hits filed as inhibitors; AID 1347048; calls by dose curve; note: nearly all actives have a fitted effect of over 60% in size
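Compound pre-incubated 30 min at room temperature on GloSensor-loaded HEK293 cells stably carrying hNpr1 and the pGS-40F cGMP biosensor. Stimulation uses hNppA at 0.1 nM final; luminescence is taken at baseline and 20 min post-agonist.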
* = called active by the depositor; i = inactive; u = inconclusive; x = no result given; ! = a repeat was not active; [ ] = remark or other dose. Unless noted, calls come from the whole dose curve; as a rule, active = well fitted curve in the direction sought with a large enough effect; inconclusive = small, poorly fitted or top-dose-only effect, or another doubt; inactive = no such curve, though single readings can be large; an effect the other way counts as inactive or inconclusive. % is set by controls: 0 for no effect and ±100 for the full control effect; potency is the fitted concentration of half-maximal effect.

SMILES	GPT2 inh	FLuc inh	HEK293 tox	NIH3T3 tox	NPR1 antag
Fc1cccc(Nc2ncc(-c3cccnc3)c3c2OCC3)c1	i	i	u	-34.1%[138 µM]	-10.4%[70.6 µM]
O=C(c1ccc(F)cc1)N1CCC[C@H](c2nc(-c3ccc(F)cc3)no2)C1	-15.3%	x	x	x	x
O=C(c1ccc(Cl)cc1)N1CCC2(Cc3ccccc3NC2=O)C1 (centres undefined)	0.5%[88.5 µM]	i	u	u	-27.4%[70.6 µM]
c1cncc(-c2cc3c(cn2)CN(Cc2ccncc2)CCN3)c1	1.0%[88.5 µM]	i	u	-17.5%[138 µM]	-17.7%[70.6 µM]
Cc1ccc(C(=O)N2CCC(N3CC4(CCCC4)C3c3ccccc3)CC2)s1 (centres undefined)	i	x	u	u	x
N#Cc1ccccc1-c1cc2c(ccn2Cc2ccncc2)c(N2CCOCC2)n1	i	i	u	u	-10.8%[70.6 µM]
Cc1ccccc1C(=O)N1CCCC1C(=O)N1CCC(N2Cc3cccn3C2=O)CC1 (centres undefined)	i	x	-2.6%	-24.0%	x
CC(C)CNC(=O)c1coc(COc2ccc3c(c2)C(c2ccccc2)N(C(=O)C(C)C)CC3)n1 (centres undefined)	-9.1%	i	u	39.8µM*	-15.8%
CN1CCCC2(C1)CN(Cc1cccnc1)c1ccc(C(=O)NCc3cccs3)cc12 (centres undefined)	3.5%[88.5 µM]	i	u	u	6.1%[70.6 µM]
COc1cccc(CNC(=O)CNC(=O)c2ccc(-c3cnc4ccccc4c3)cc2)c1	0.5%	x	u	-15.2%	x
Cc1nc(N2CCC(NC(=O)C3CCCCC3)CC2)cc(C(F)(F)F)n1	i	i	u	-7.2%	-15.2%
Cc1ccc(CN2C[C@H]3CN(Cc4ccc(OC(F)(F)F)cc4)CCN3C2=O)cc1	-23.2%[88.5 µM]	i	70.8µM*	50.1µM*	u
N#Cc1cccc(C(=O)N2CCNc3cnc(Nc4cccc(F)c4)nc3C2)c1	i	i	u	u	28.2µM*
N#Cc1cccnc1-c1ccc(C(=O)N2CCC(NC(=O)c3cccc(Cl)c3)CC2)cc1	i	x	u	u	x
COc1ccc(-c2cn3cc(C(=O)NCc4ccccn4)nc3s2)cc1	-1.2%	x	u	u	x
COc1ccc(C(=O)NC[C@@H]2C=C(C)[C@H](Cc3nnc(-c4ccncc4)o3)C[C@H]2C(C)C)cc1	3.6%	i	50.1µM*	u	u
COc1ccc(Cl)cc1NC(=O)N1CC(c2noc(-c3ccncc3)n2)C1	-6.2%	i	u	-24.2%	-0.1%
CN(C)c1ccc(C(=O)N2CCC(Cc3nc(-c4cnccn4)no3)CC2)cc1	i	i	-6.9%	-28.4%	-12.2%
COc1ccc(C(=O)Nc2ccc3c(c2)CN(Cc2ccc(OC)cc2OC)C(=O)CO3)cc1	0.4%	u	u	u	-2.4%
COC[C@@H]1[C@H](C(=O)Nc2cc(C)ccc2OC)CCC(=O)N1C	i	x	1.3%	-15.7%	x
CC(C)CCN1CCOc2cc(C(=O)Nc3nccs3)ccc2C1	-8.0%[88.5 µM]	u	100µM*	u	-18.2%[70.6 µM]
CC#CCn1cc2c3c(cccc31)[C@H](CC(C)C)N[C@H](C(=O)N1CCN(C)CC1)C2	-4.5%[88.5 µM]	i	u	89.1µM*	1.9%[70.6 µM]
COc1ccc(CN2Cc3cc(NC(=O)c4ccccc4OC)ccc3OCC2=O)c(OC)c1	i	i	39.8µM*	25.1µM*	-14.6%
CN(C)[C@H]1CCCCN(C(=O)CCc2ccc(-c3ccc(Cl)cc3)[nH]2)C1	-0.5%	i	u	u	-9.2%
O=C(C1CCCN1C(=O)c1ccc(C(F)(F)F)cc1)N1CCC(N2Cc3cccn3C2=O)CC1 (centres undefined)	1.8%	x	u	u	x
SMILES	GPT2 inh	FLuc inh	HEK293 tox	NIH3T3 tox	NPR1 antag
O=C(NC1CCN(c2nccc(Nc3ccccc3F)n2)CC1)c1cccc(Cl)c1	i	x	u	31.6µM*	x
O=C(c1ccccc1Cl)N1CCC2(C1)C(=O)N(CCc1ccccc1)c1ccccc12 (centres undefined)	-9.3%	i	39.8µM*!	u	62.4%
C[C@H]1CCCN1C(=O)c1nnc(COc2cccc(Cl)c2)n1-c1ccccc1	i	i	u	u	-3.3%[70.6 µM]
CN1CCN(C(=O)C[C@@H]2CCNC[C@@H]2Cc2cc(-c3ccc(C(C)(C)C)cc3)on2)CC1	-11.3%	i	u	79.4µM*	16.2%
COc1cccc(-c2ccc(C(=O)N3CCC(NC(=O)Nc4ccccc4F)CC3)cc2)c1	i	x	15.8µM*	u	x
COCc1ncc(C)n1C1CCCN(C(=O)c2ccoc2)C1 (centres undefined)	3.5%	x	-8.6%	-6.5%	x
O=C(c1cc(F)ccc1F)N1CCC(OCCOc2ccc(F)cc2)CC1	i	x	u	u	x
Cn1ncc2c(C(=O)NCc3ccccc3)cc(-c3cccnc3)nc21	i	x	39.8µM*	u	x
CC(=O)Nc1ccc(S(=O)(=O)N[C@H]2CO[C@H]3[C@@H]2OC[C@@H]3Nc2nccc(C(C)(C)C)n2)cc1	i	u	u	u	15.8µM*
CC1=C(C(=O)NC(C)(C)C)C(c2ccc(Cl)cc2)N2C(CC(=O)N3CCCC3)=CSC2=N1 (centres undefined)	i	i	u	44.7µM*	-17.1%
O=C(NC1CCCC1)N1CCCCCC1CN1CCOCC1 (centres undefined)	i	i	-1.2%	-2.7%	-1.7%
Cc1ccc(CCNC(=O)C2CCN(c3cc(C(F)(F)F)ncn3)CC2)cc1	i	i	u	u	u
CC(C)(CC(=O)O)CC(=O)N1C[C@@H]2C[C@H](C1)c1ccc(-c3cc4ccccc4s3)c(=O)n1C2	u	22.4µM*	-9.9%	-15.3%	-2.3%
O=C(NCc1ccccc1F)C1CCCCN1Cc1ccc(-c2ccsc2)cc1 (centres undefined)	4.4%	x	u	31.6µM*	x
OCc1cccc(-c2ccc3ncc(Nc4cccnc4)n3n2)c1	u	i	-9.6%[172 µM]	u	2.0%[70.6 µM]
COc1cccc(-c2cc(C(=O)Nc3cccc(C(F)(F)F)c3)c3cnn(C)c3n2)c1	x	x	31.6µM*	u	x

Assay outcomes from PubChem BioAssay.
